Source: PubChem BioAssay (EPA / NIEHS)
Active and inactive are the calls of the source. How the source made its calls: active means hit-call score of the fitted dose curve at least 0.9, where 1 is the maximum; inactive means score below 0.9.

Columns and labels:
[1] = read-out: Vascular endothelial growth factor receptor 2 (Homo sapiens) (UniProt P35968); assay: BSK_4H_VEGFRII: BioMAP Diversity Plus: 4H Assay for Vascular endothelial growth factor receptor 2 (VEGFR2) Biomarker Activity (AID 2283031); conditions: primary human endothelial cells (HUVEC); actives raise or lower the signal;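 on AC50: cell-surface VEGFR2 protein level quantified by ELISA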
In short: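 In this multiplexed HUVEC system, biomarker ELISA was performed after 24 h chemical exposure. Parallel SRB staining (TCA fixation, 560 nm) tracked cytotoxicity; DMSO served as baseline.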

[2] = read-out: Human Leukocyte Antigen - DR isotype (HLADR), HLA-DRA (gene 3122); assay: BSK_BE3C_HLADR: BioMAP Diversity Plus: BE3C Assay for Human Leukocyte Antigen - DR isotype (HLADR) Biomarker Activity (AID 2283032); conditions: primary human bronchial epithelial cells; actives raise or lower the signal
In short: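 Human primary bronchial epithelial cells in the BE3C system were exposed to chemicals for 24 h, after which HLA-DR levels were quantified by ELISA. Activity was fitted bidirectionally, gain or loss of signal, against DMSO as negative control and baseline.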

[3] = read-out: Vascular cell adhesion molecule 1 (VCAM1), VCAM1 (gene 7412); assay: BSK_4H_VCAM1: BioMAP Diversity Plus: 4H Assay for Vascular cell adhesion molecule 1 (VCAM1) Biomarker Activity (AID 2283033); conditions: primary human endothelial cells (HUVEC); actives raise or lower the signal
In short: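 Primary human umbilical vein endothelial cells were exposed to chemicals for 24 h, after which VCAM-1 was quantified by ELISA. Responses were fitted bidirectionally against DMSO as negative control and activity baseline.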

[4] = read-out: Interferon-gamma inducible Protein 10 (IP10), CXCL10 (gene 3627); assay: BSK_BE3C_IP10: BioMAP Diversity Plus: BE3C Assay for Interferon-gamma inducible Protein 10 (IP10) Biomarker Activity (AID 2283034); conditions: primary human bronchial epithelial cells; actives raise or lower the signal
In short: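 Human primary bronchial epithelial cells were exposed to chemicals for 24 hours, after which IP-10 levels were measured by ELISA. Data were fitted bidirectionally against DMSO, which served as the negative control and activity baseline.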

[5] = read-out: Monokine induced gamma interferon (MIG), CXCL9 (gene 4283); assay: BSK_BE3C_MIG: BioMAP Diversity Plus: BE3C Assay for Monokine induced gamma interferon (MIG) Biomarker Activity (AID 2283035); conditions: primary human bronchial epithelial cells; actives raise or lower the signal
In short: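 MIG level was determined by ELISA after 24 h chemical treatment of primary human bronchial epithelial cells. Values were fitted bidirectionally with DMSO as the negative control and activity baseline.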

[6] = read-out: urokinase plasminogen activator (uPA), PLAU (gene 5328); assay: BSK_BE3C_uPA: BioMAP Diversity Plus: BE3C Assay for urokinase plasminogen activator (uPA) Biomarker Activity (AID 2283038); conditions: primary human bronchial epithelial cells; actives raise or lower the signal
In short: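 Using confluent primary human lung bronchial epithelial cultures, we dosed chemicals, waited 24 h, then ran a uPA ELISA, fitting bidirectionally against DMSO.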

[7] = read-out: Urokinase-type plasminogen activator receptor (uPAR), PLAUR (gene 5329); assay: BSK_BE3C_uPAR: BioMAP Diversity Plus: BE3C Assay for Urokinase-type plasminogen activator receptor (uPAR) Biomarker Activity (AID 2283039); conditions: primary human bronchial epithelial cells; actives raise or lower the signal
In short: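 Primary human bronchial epithelial cells were dosed with chemical and harvested 24 h later; uPAR was quantified by ELISA. Activity was fitted bidirectionally against DMSO as negative control and baseline.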

[8] = read-out: Interleukin-6 (IL6), IL6 (gene 3569); assay: BSK_CASM3C_IL6: BioMAP Diversity Plus: CASM3C Assay for Interleukin-6 (IL6) Biomarker Activity for (AID 2283040); conditions: primary human coronary artery smooth muscle cells; actives raise or lower the signal
[9] = read-out: Transforming growth factor beta 1 (TGFb1), TGFB1 (gene 7040); assay: BSK_BE3C_TGFb1: BioMAP Diversity Plus: BE3C Assay for Transforming growth factor beta 1 (TGFb1) Biomarker Activity (AID 2283036); conditions: primary human bronchial epithelial cells; actives raise or lower the signal
In short: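 Human primary bronchial epithelial cells (BE3C system) were dosed with chemical and TGF-b1 levels measured by ELISA at 24 h. Activity was fitted bidirectionally relative to DMSO negative control as baseline.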

[10] = read-out: Plasminogen activator inhibitor-1 (PAI1), SERPINE1 (gene 5054); assay: BSK_BE3C_PAI1: BioMAP Diversity Plus: BE3C Assay for Plasminogen activator inhibitor-1 (PAI1) Biomarker Activity (AID 2283037); conditions: primary human bronchial epithelial cells; actives raise or lower the signal
In short: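 Human primary bronchial epithelial cells were exposed to chemical for 24 h, then PAI-1 was quantified by ELISA. Activity was fitted bidirectionally relative to the DMSO negative control baseline.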

Measured: AC50

O=S(=O)(O)CCC(F)(F)C(F)(F)C(F)(F)C(F)(F)C(F)(F)C(F)(F)F
inactive: [1] | [2] | [3] | [4] | [5] | [6] | [7] | [8]

CCCCCCCCCC
inactive: [1] | [2] | [3] | [4] | [5] | [9] | [6] | [7] | [8]

O=C(Cl)C(F)(F)C(F)(F)C(F)(F)C(=O)Cl
inactive: [1] | [2] | [3] | [4] | [5] | [6] | [7] | [8]

Cc1nccn1-c1ccc(Sc2cccc(C3(C(N)=O)CCOCC3)c2)cc1
inactive: [1] | [5] | [9]
active: [2] 12.8 µM | [3] 6.37 µM | [4] 20 µM | [6] 14.3 µM | [7] 10.3 µM | [8] 5.2 µM

CCCc1ccccc1
inactive: [1] | [2] | [3] | [4] | [5] | [9] | [6] | [7] | [8]

OC(O)(C(F)C(O)(O)C(F)(F)F)C(F)(F)F
inactive: [1] | [2] | [3] | [4] | [5] | [6] | [7] | [8]

FC(F)(F)COC(OCC(F)(F)F)OCC(F)(F)F
inactive: [1] | [2] | [3] | [4] | [5] | [10] | [6] | [7] | [8]

CCCCCCOC(=O)CC(CC(=O)OCCCCCC)(OC(=O)CCC)C(=O)OCCCCCC
inactive: [1] | [2] | [3] | [4] | [5] | [9] | [6] | [7] | [8]

COCc1nnc(-c2ccc[n+]([O-])c2)n1-c1c(Cl)c(Cl)cc2[nH]c(=O)c(=O)[nH]c12
inactive: [1] | [2] | [3] | [4] | [5] | [9] | [6] | [7] | [8]

c1ccc2ncccc2c1
inactive: [1] | [2] | [3] | [4] | [5] | [9] | [6] | [7] | [8]

OCCC(F)(F)C(F)(F)C(F)(F)C(F)(F)F
inactive: [1] | [2] | [3] | [4] | [5] | [6] | [7] | [8]

NC(=O)N1c2ccccc2C=Cc2ccccc21
inactive: [1] | [2] | [3] | [5] | [9] | [10] | [6] | [7] | [8]

NCC(F)(F)C(F)(F)C(F)(F)C(F)(F)F
inactive: [1] | [2] | [3] | [4] | [5] | [6] | [7] | [8]

OCc1c[nH]c2ccccc12
inactive: [1] | [3] | [5] | [9] | [6] | [7] | [8]
active: [2] 3.97 µM | [4] 5.95 µM

CCOc1ccc2[nH]cc(C(=O)NCc3ccccc3)c(=O)c2n1
inactive: [1] | [2] | [3] | [4] | [5] | [9] | [6] | [7] | [8]

Cc1cccc(O)c1C
inactive: [1] | [2] | [3] | [4] | [5] | [9] | [6] | [7] | [8]

CC(C)c1nnc2ccc(-c3ocnc3-c3cc(F)ccc3F)cn12
inactive: [1] | [2] | [3] | [4] | [5] | [9] | [6] | [7]
active: [8] 0.552 µM

C=CN1CCCC1=O
inactive: [1] | [2] | [3] | [4] | [5] | [9] | [6] | [7] | [8]

O=C(O)c1cccc(C[C@@H]2COc3ccc(OCc4nc5cc(F)ccc5s4)cc3[C@@H]2O)c1
inactive: [1] | [2] | [3] | [4] | [5] | [9] | [6] | [7] | [8]

C[Si](C)(C)C(F)(F)C(F)(F)C(F)(F)F
inactive: [1] | [2] | [3] | [4] | [5] | [10] | [6] | [7] | [8]

CCN(CC)C(=S)SSC(=S)N(CC)CC
inactive: [8]
active: [1] 26.8 µM | [2] 8.96 µM | [3] 32.4 µM | [4] 25.5 µM | [5] 32.3 µM | [9] 17.9 µM | [6] 18.7 µM | [7] 22.6 µM

OCCOCCOCCO
inactive: [1] | [2] | [3] | [4] | [5] | [9] | [6] | [7] | [8]
